Experimental data reported in PubChem BioAssay.
The source made the active and inactive calls. No rule for the calls is given here.

Assay: blockers of DNA damage checkpoint Chk1 activation – imaging, HeLa, hydroxyurea, phospho-Chk1 nuclear intensity, primary screen (AID 1187); also: test concentration not given here
Conditions: hydroxyurea-induced phospho-Chk1 immunofluorescence imaging, higher = more signal

SMILES	z-score
COC(=O)c1ccc(C(O)C2C=CC3C(=O)N(c4ccccc4)C(=O)C3N2Nc2ccc(C#N)cc2)o1 (stereo unspecified)	-0.852 (inactive)
COc1c(C)cc(-c2cc3c(c(-c4ccc(Oc5ccccc5)cc4)n2)[Si](C(C)C)(C(C)C)OC3)cc1C	0.37 (inactive)
COC(=O)[C@@]1(Cc2ccc(F)cc2)[C@H]2c3cc(C(=O)N(C)C)n(CCc4ccccn4)c3C[C@H]2CN1C(=O)c1ccccc1	0.288 (inactive)
COCC(=C=CC[C@H](O)c1ccc(OCCO)cc1)C[C@H](O)c1cc(Cl)cc(Cl)c1O	0.56 (inactive)
CC(C)(C)OC(=O)CC[C@]1(C(=O)N2CCCCC2)N=C(c2ccc(OCCCO)cc2)O[C@H]1c1ccccc1N=[N+]=[N-]	0.212 (inactive)
CC(C)C(O)C1C=CC2C(=O)N(c3ccccc3)C(=O)C2N1Nc1ccc(C#N)cc1 (stereo unspecified)	-0.419 (inactive)
